# An excerpt weighted towards active compounds, which were near 10% of everything screened.
# CtBP-E1A inh: qHTS Assay for Inhibitors of the CtBP/E1A Interaction; CtBP / adenovirus E1A interaction (AlphaScreen); AlphaScreen GST-E1A/His-CtBP binding, 1536-well; stronger effect = lower value; activity change, % (test concentration not listed); 340,000 compounds, 0.49% hits; in the data active means activity change below about -65%; inconclusive means mostly about -30% to -63%
#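 Steps: dispense buffer (Tris pH 8.0, NaCl 300 mM, TCEP 1 mM, BSA, Tween 20); add 5X protein mix (GST-E1A, His-CtBP, 125 nM each); pin 23 nL compound; 2 h at 37 °C, dark; add 5X beads (50 ug/mL); 1 h; read.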
# BAZ2B inh: qHTS Assay for Inhibitors of BAZ2B. AID 504333, 2011. AlphaScreen BAZ2B-H3K14Ac peptide displacement. Bromodomain adjacent to zinc finger domain protein 2B (Homo sapiens), Q9UIF8. 360,000 compounds, 4.4% hits. Potency, µM (top dose mostly 114 µM), actives largely listed as inhibitors; further: nearly all actives have a fitted effect of over 60% in size
#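 Multi-concentration screen (max 110 uM) measuring displacement of acetylated histone H3 peptide from BAZ2B by AlphaScreen, using 50 nM protein, 50 nM peptide and 10 ug/mL streptavidin donor plus Ni-chelate acceptor beads.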
# Six1-Eya2 blk: qHTS Assay for Inhibitors of the Six1/Eya2 Interaction; AID 651725, 2012; Homeobox protein SIX1 (Homo sapiens) + Protein phosphatase EYA2 (Homo sapiens), …; activity change, % (concentration not given with the values); AlphaScreen GST-Six1/His-Eya2 binding, biochemical; stronger effect = lower value; 360,000 compounds, 0.56% hits; in the data active means activity change below about -65%; inconclusive means mostly about -30% to -63%
#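 GST-Six1 + His-Eya2 (5X stock: 250/500 nM); Tris pH 8.0, 300 mM NaCl, 0.05% BSA, 0.02% Tween 20; GSH donor/Ni acceptor beads; 1 h 37 °C dark; AlphaScreen readout.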
# HP1b binding inh: HTS for Inhibitors of HP1-beta Chromodomain Interactions with Methylated Histone Tails | Chromobox protein homolog 1 (Homo sapiens), P83916 | AlphaScreen HP1-beta / biotin-H3K9me3 peptide binding | Potency, µM (top dose mostly 114 µM), actives largely listed as inhibitors | 390,000 compounds, 0.56% hits; further: nearly all actives have a fitted effect of over 70% in size
#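 AlphaScreen: HP1-beta (50 nM) preformed 30 min with biotin-H3(1-18)K9me3 peptide (50 nM) in PBS pH 7.4, 0.01% Tween-20. Compound added for 30 min at RT, then streptavidin donor/nickel chelate acceptor beads (10 ug/mL) for 30 min.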
# G9a block: qHTS Assay for Inhibitors of Histone Lysine Methyltransferase G9a. Histone-lysine N-methyltransferase EHMT2 (Homo sapiens), Q96KQ7. G9a H3K9 monomethylation, AlphaScreen, 2 h. Potency, µM (top dose mostly 102 µM), hits mostly inhibitors. 350,000 compounds, 8.8% hits. AID 504332, 2011; further: nearly all actives have a fitted effect of over 75% in size
#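 Signal arises when biotinylated H3K9 peptide, once monomethylated, bridges streptavidin donor and antibody-captured acceptor beads. Enzyme at 20 nM was preincubated 15 min with test compounds; peptide 500 nM and SAM 20 uM then reacted for 2 h.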
# JMJD2A Tudor: qHTS Assay for Inhibitors of JMJD2A-Tudor Domain; AlphaScreen JMJD2A-Tudor / H3K4me3 peptide binding; Potency, µM (series often up to 114 µM), actives largely listed as inhibitors; 390,000 compounds, 4.4% hits; further: nearly all actives have a fitted effect of over 50% in size
# Numbers stand for hits; i = inactive; ? = inconclusive; nt = no result shown; [ ] = another dose, or the depositor's remark. Unless noted, the call rests on the fitted dose curve; in most records, active means well fitted inhibition curve with a large enough effect; inconclusive means small, poorly fitted or top-dose-only effect; inactive means no such curve, though single readings can be large or run the other way.
SMILES,CtBP-E1A inh,BAZ2B inh,Six1-Eya2 blk,HP1b binding inh,G9a block,JMJD2A Tudor
O=C(Nc1cccc(Cl)c1)c1ccccc1NC(=O)C1CCCCC1C(=O)O (stereo not given),i,i,i,i,nt,i
Cc1ccc(S(=O)(=O)NCCc2ccc(S(N)(=O)=O)cc2)cc1,i,i,i,i,14µM,i
Cc1ccc(OCC(=O)Nc2ccc(S(=O)(=O)N(Cc3ccccc3)c3ccccc3)cc2)cc1,nt,i,nt,i,i,i
Cc1ccc(CCNC(=O)CCSCc2ccccc2F)cc1,nt,i,nt,i,i,i
COc1cc(C(c2nnnn2C2CCCC2)N2CCc3ccccc3C2)ccc1O (stereo not given),i,i,i,?,1.78µM,?
COC(=O)NCc1c(C)nn(-c2ccccc2)c1-n1cccc1,nt,i,nt,i,i,i
COc1ccc(OC)c(C2Nc3c(Cl)ccc(C(=O)O)c3C3C=CCC32)c1 (stereo not given),i,i,i,?,20µM,?
CN(CC(=O)Nc1ccc(Cl)c(Cl)c1)CC(=O)N1CCCCCC1,i,nt,i,nt,nt,nt
c1ccc(OCC2CCNCC2)nc1,i,i,i,i,79µM,i
COc1ccc(-c2nnc(SCC#CCO)o2)cc1OC,i,i,i,i,16µM,?
O=[N+]([O-])c1ccccc1S(=O)(=O)N1CCN(C2CCCC2)CC1,i,79µM,i,?,nt,1.8µM
CCCn1c(C(C)NS(=O)(=O)c2ccccc2)n[nH]c1=S (stereo not given),nt,i,i,i,20µM,?
Cc1ccc(CNC(=O)c2ccc(OCC(C)C)cc2)n1C,i,i,i,i,44.7µM,?
Cc1ccc(S(=O)(=O)N2CCC(C(=O)Nc3nnc(-c4ccco4)s3)CC2)cc1,i,?,i,i,i[12.7 µM],i
Brc1ccccc1CN1CCC(N2CCCCC2)CC1,i,nt,i,i,i,i
COc1ccccc1NC(=O)CSc1n[nH]c(-c2ccccn2)n1,-89.6,4.47µM,-95.1,i,i,3.55µM
CCN(CC)CCN(C(=O)c1ccccc1OC)c1nc2ccc(F)cc2s1,i,nt,i,i,?,i
CCOC(=O)C1=C(c2ccccc2)OC(N)=C(C#N)C1c1ccco1 (stereo not given),i,i,i,i,44.7µM,i
O=C(CSc1n[nH]c(-c2ccccn2)n1)Nc1ccccc1,-101.0,?,-95.0,i,nt,3.98µM
c1ccc2c(C[C@@H]3CNCCN3CCC34CC5CC(CC(C5)C3)C4)cccc2c1,i,nt,i,i,nt,40µM
Cc1ccc2c(c1)nc(SCC(O)c1ccc(Br)cc1)n2C (stereo not given),nt,i,nt,i,i,i
Cn1c(=O)c([N+](=O)[O-])c(NCc2ccccc2)c2ccccc21,i,i,i,i,50.1µM,i
Cc1cccc(N=CC=C2OC(C)(C)C(C)(C)O2)c1,i,i,i,i,?,i
CN1CCN(CCCNC(=O)c2cnn(-c3ccc(F)cc3)c2-n2cccc2)CC1,nt,i,nt,i,i,i
COCC1CCN(Cc2cn(Cc3ccccc3)nc2-c2cc3ccccc3o2)CC1,i,56µM,i,i,i,i
SMILES,CtBP-E1A inh,BAZ2B inh,Six1-Eya2 blk,HP1b binding inh,G9a block,JMJD2A Tudor
OCC1OC(n2cnc3c(=S)nc[nH]c32)CC1O (stereo not given),i,nt,i,?,nt,2.82µM
O=C(Nc1ccc(F)c(Cl)c1)N1CC=C(c2c[nH]c3ccccc23)CC1,nt,?,nt,i,?,?
CN1CCN(c2ccc(S(=O)(=O)N3CCCCC3)cc2NC(=O)COc2ccc([N+](=O)[O-])cc2)CC1,i,i,i,i,?,i
CC(=O)c1c(C)[nH]c(C(=O)N2CCCCCC2)c1C,i,50.1µM,i,?,i[0.501 µM],i[11.4 µM]
COc1ccccc1N1C(=O)c2ccccc2C1=O,nt,nt,nt,nt,nt,i
CCOc1ccc(NC(=O)CSc2nc(-c3cccs3)cc(C(F)(F)F)n2)c([N+](=O)[O-])c1,i,?,i,i,i,i
CC1=C([N+](=O)[O-])C(c2ccc(O)c(O)c2)NC(=O)N1 (stereo not given),i,i,i,i,10µM,i
Cc1ccc(NC(=O)C2C3C=CC4(CN(Cc5cccnc5)C(=O)C24)O3)cc1F (stereo not given),i,i,i,i,45µM,i
C[C@H]1CN([C@@H](C)CO)C(=O)Cc2cc(NC(=O)CCN3CCOCC3)ccc2O[C@@H]1CN(C)Cc1ccc(Oc2ccccc2)cc1,?,nt,i,i,nt,45µM
Cc1ccnc(NC(=O)c2ccc(Cl)c(S(=O)(=O)N3CCCC3)c2)c1,i,i,i,i,i[2.33 µM],i
CCCCn1c(N)c(N(CCC(C)C)C(=O)C2CCCN(C(=O)c3ccc(Cl)cc3)C2)c(=O)[nH]c1=O (stereo not given),i,i,i,i,40µM,?
CC1CC(CC(=O)Nc2nc(-c3ccccc3)cs2)C(=O)O1 (stereo not given),nt,i,i,i,i,i
CC(NC(=O)COC(=O)COc1ccc(Cl)cc1)c1ccccc1 (stereo not given),i,nt,i,i,nt,i
Nc1nc2ccccc2cc1C(=O)NCc1ccc(Cl)cc1Cl,i,nt,i,nt,nt,nt
CCN(CC)c1ccc(/C=N/Nc2nc3ccccc3[nH]2)cc1,nt,10µM,i,?,?,56µM
COC(=O)C[C@@H]1OC[C@H](CO)N1S(=O)(=O)c1ccc(C)cc1,i,nt,i,nt,nt,nt
COc1ccc2[nH]c(=O)c(CN(C3CCCCC3)C(c3nnnn3Cc3ccco3)C(C)C)cc2c1 (stereo not given),i,i,i,?,22µM,?
COc1cccc(N2CCN(C(=O)c3c4c(nc5ccccc35)C(=O)N(C3CCCCC3)C4)CC2)c1,nt,i,nt,i,i,i
Nc1nc(CN2CCN(c3ccccc3F)CC2)nc(N2CCCc3ccccc32)n1,i,50µM,i,i,?,?
Cc1ccc(-n2c(C)nc3ncnc(-c4ccccc4)c32)cc1,i,i,i,i,i,i
O=C(COC(=O)c1ccc(S(=O)(=O)NCc2ccco2)cc1)Nc1ccc(Cl)cn1,i,56µM,i,i,50µM,?
